About 2,000 (36%) of roughly 5,500 compounds were called active. Inconclusive results (about 18%) are left out. Rule as the data show it: active = normalized growth mostly below about 0.91 (no sharp cut-off); inconclusive = no clear call, values can overlap the other calls; inactive = mostly above about 0.92. This is one part of the list.
Test: chemical genetic growth profiling, strain panel (AID 1159580);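 also: tested at 20 µM; growth read once vehicle control cultures reached saturation at 30 °C; 1 = growth at the plate median or of vehicle wells; lower values mean less growth of the strain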
Settings: S. cerevisiae deletion strains, growth OD
[1] = locus YDL101C, strain DUN1, hits give low values
[2] = locus YHR030C, strain SLT2, hits give low values

Measured: normalized growth

O=C(c1cccc([N+](=O)[O-])c1)c1cc2cc(Br)cc(Br)c2o1
inactive: locus YAL013W, strain DEP1, hits give low values 0.993 | locus YBR229C, strain ROT2, hits give low values 0.997 | [1] 1.01 | locus YDL134C, strain PPH21, hits give low values 0.994 | locus YDR150W, strain NUM1, hits give low values 0.952 | locus YEL061C, strain CIN8, hits give low values 0.983 | locus YGR078C, strain PAC10, hits give low values 0.989 | locus YGR229C, strain SMI1, hits give low values 1 | [2] 0.837 | locus YHR087W, strain rtc3, hits give low values 0.981 | locus YJR043C, strain POL32, hits give low values 0.997 | locus YJR075W, strain HOC1, hits give low values 0.975 | locus YKL190W, strain CNB1, hits give low values 0.996 | locus YLR039C, strain RIC1, hits give low values 0.954 | locus YLR058C, strain SHM2 (second series), hits give low values 0.994 | locus YLR085C, strain ARP6, hits give low values 0.847 | locus YLR262C, strain YPT6, hits give low values 0.974 | locus YML094W, strain GIM5, hits give low values 0.988 | locus YMR219W, strain ESC1, hits give low values 0.994 | locus YMR263W, strain SAP30, hits give low values 0.96 | locus YMR307W, strain GAS1, hits give low values 0.864 | locus YNL153C, strain GIM3, hits give low values 0.988 | locus YNL298W, strain CLA4 (second series), hits give low values 0.948 | locus YNL322C, strain KRE1, hits give low values 0.991 | locus YNR030W, strain Alg12, hits give low values 0.953 | locus YOL006C, strain TOP1, hits give low values 0.935 | locus YPL055C, strain LGE1, hits give low values 0.974 | locus YPL241C, strain CIN2, hits give low values 0.942 | locus YPR135W, strain CTF4, hits give low values 0.964

CN1c2ccccc2C(C)(C)C12C=Cc1cc(O)ccc1O2 (stereo not given)
inactive: locus YAR019C, strain CDC15, hits give low values 0.981 | locus YBL105C, strain PKC1, hits give low values 0.981 | locus YBR135W, strain CKS1, hits give low values 0.977 | locus YBR136W, strain MEC1, hits give low values 0.981 | locus YBR160W, strain CDC28, hits give low values 0.984 | locus YDL017W, strain CDC7, hits give low values 0.974 | locus YDL028C, strain MPS1, hits give low values 0.979 | [1] 0.975 | locus YDL108W, strain KIN28, hits give low values 0.974 | locus YDL132W, strain cdc53, hits give low values 0.977 | locus YDL214C, strain PRR2, hits give low values 0.986 | locus YDR052C, strain DBF4, hits give low values 0.982 | locus YDR054C, strain cdc34, hits give low values 0.97 | locus YDR226W, strain ADK1, hits give low values 0.972 | locus YDR477W, strain SNF1, hits give low values 0.971 | locus YER123W, strain YCK3, hits give low values 0.987 | locus YER133W, strain GLC7, hits give low values 0.974 | locus YFL009W, strain cdc4, hits give low values 0.968 | locus YFL029C, strain CAK1, hits give low values 0.978 | locus YFR003C, strain YPI1, hits give low values 0.976 | locus YFR019W, strain FAB1, hits give low values 0.993 | locus YFR028C, strain CDC14, hits give low values 0.976 | locus YGR040W, strain KSS1, hits give low values 0.972 | locus YGR052W, strain FMP48, hits give low values 1.01 | locus YGR092W, strain DBF2, hits give low values 0.996 | [2] 0.897 | locus YHR079C, strain IRE1, hits give low values 1.01 | locus YHR082C, strain KSP1, hits give low values 1.06 | locus YHR205W, strain SCH9, hits give low values 0.985 | locus YIL147C, strain SLN1, hits give low values 0.978 | locus YJL095W, strain BCK1, hits give low values 1.01 | locus YJL128C, strain PBS2, hits give low values 0.942 | locus YJL157C, strain FAR1, hits give low values 0.978 | locus YJR016C, strain ILV3, hits give low values 0.968 | locus YJR066W, strain TOR1 (second series), hits give low values 0.965 | locus YJR066W, strain TOR1, hits give low values 1.08 | locus YKL048C, strain ELM1, hits give low values 0.975 | locus YKL067W, strain YNK1, hits give low values 0.975 | locus YKL101W, strain HSL1, hits give low values 0.962 | locus YKL193C, strain SDS22, hits give low values 0.973 | locus YKL203C, strain TOR2, hits give low values 1.05 | locus YLR113W, strain HOG1, hits give low values 0.891 | locus YLR133W, strain CKI1, hits give low values 0.984 | locus YLR403W, strain SFP1, hits give low values 1.01 | locus YML070W, strain DAK1, hits give low values 0.978 | locus YMR001C, strain CDC5, hits give low values 0.971 | locus YMR205C, strain PFK2 (second series), hits give low values 0.991 | locus YMR277W, strain FCP1, hits give low values 0.973 | locus YNL006W, strain LST8, hits give low values 0.978 | locus YNL020C, strain ARK1, hits give low values 0.982 | locus YNL161W, strain CBK1, hits give low values 0.973 | locus YNL183C, strain NPR1, hits give low values 1.08 | locus YNL207W, strain RIO2, hits give low values 0.974 | locus YNL222W, strain SSU72, hits give low values 0.986 | locus YNL307C, strain MCK1 (second series), hits give low values 0.978 | locus YOL078W, strain AVO1, hits give low values 0.975 | locus YOL136C, strain PFK27, hits give low values 0.991 | locus YOR061W, strain CKA2, hits give low values 0.993 | locus YOR119C, strain RIO1, hits give low values 1.05 | locus YOR231W, strain MKK1, hits give low values 1.02 | locus YOR329C, strain SCD5, hits give low values 0.985 | locus YPL031C, strain PHO85, hits give low values 0.962 | locus YPL153C, strain RAD53, hits give low values 0.958 | locus YPL204W, strain HRR25, hits give low values 0.943 | locus YPL209C, strain IPL1, hits give low values 0.974 | locus YPL256C, strain CLN2, hits give low values 0.899 | locus YPR025C, strain CCL1, hits give low values 0.993 | locus YPR106W, strain ISR1, hits give low values 0.984 | locus YPR111W, strain DBF20, hits give low values 0.977 | strain NNK1, hits give low values 0.989 | strain TSCII, hits give low values 0.978
